In PubChem BioAssay (NCATS):
Values joined by “and” are separate entries in the source; they are usually repeats but may differ in a detail not shown here. Equal values may be shown once. Inconclusive results are not listed. A call without a number means that no potency is given here. Unmarked numbers belong to inactive results. Active and inactive are the calls of the source. Calls come from the whole dose curve; as a rule, active = well fitted curve in the direction sought with a large enough effect; inconclusive = small, poorly fitted or top-dose-only effect, or another doubt; inactive = no such curve, though single readings can be large; an effect the other way counts as inactive or inconclusive.

Tests used:
[1] = molecular target: Cellular tumor antigen p53 (Homo sapiens) (UniProt P04637); experiment: Primary qHTS for small molecule compounds that upregulate eGFP-tagged delta133p53alpha (in N-terminal) cells. (AID 2060322); settings: NCI-H358 eGFP-delta133p53alpha fluorescence, 24 h; activation: hits give high values; note: nearly all actives have a fitted effect of over 75% in size; note: potency is the fitted concentration of half-maximal effect;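 for activation: cells pre-induced with doxycycline then dosed without doxycycline; series mostly up to about 56 µM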
Chain of Cellular tumor antigen p53 (Homo sapiens) (P04637 whole entry, looked up): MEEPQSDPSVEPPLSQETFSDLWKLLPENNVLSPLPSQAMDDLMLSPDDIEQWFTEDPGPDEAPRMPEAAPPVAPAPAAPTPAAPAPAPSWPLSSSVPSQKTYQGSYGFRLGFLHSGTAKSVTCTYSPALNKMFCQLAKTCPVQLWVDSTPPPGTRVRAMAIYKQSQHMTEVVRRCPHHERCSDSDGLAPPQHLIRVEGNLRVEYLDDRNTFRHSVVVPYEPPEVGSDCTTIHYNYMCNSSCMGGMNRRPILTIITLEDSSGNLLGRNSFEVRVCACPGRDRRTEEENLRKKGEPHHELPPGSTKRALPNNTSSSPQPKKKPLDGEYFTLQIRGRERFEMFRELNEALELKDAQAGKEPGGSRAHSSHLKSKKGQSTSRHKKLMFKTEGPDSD
Summary of the method: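 NCI-H358 cells pre-induced 24 h with 10 ng/ml doxycycline for eGFP-delta133p53alpha, plated dox-free and exposed 24 h at 37C to titrated compounds. Fixed, Hoechst-stained; gated GFP peak intensity by laser scanning cytometry, normalized to DMSO (0%) and 57.5 uM 5-azacytidine (100%).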

[2] = molecular target: Aldehyde dehydrogenase, mitochondrial (Homo sapiens) (UniProt P05091); experiment: qHTS for Inhibitors of the Aldehyde Dehydrogenase Family (ALDH2) Primary screen (AID 2061308); note: nearly all actives have a fitted effect of over 55% in size
[3] = molecular target: Retinaldehyde dehydrogenase 3 (Homo sapiens) (UniProt P47895); experiment: qHTS for Inhibitors of the Aldehyde Dehydrogenase Family (ALDH1A3) Primary screen (AID 2061315)

Structure (SMILES) | activation [1] | Potency [2] | Potency [3] | Potency [1] | activity change, negative = inhibition [2] | activity change, negative = inhibition [3]
CC1CCCCCC(=O)c2c(O)cc(O)cc2CC(=O)O1 (stereo unspecified) | -18.3% | inactive | inactive |  |  | 
Oc1ccc2c(c1)C13CCCC[C@H]1[C@@H](C2)N(CC1CCC1)CC3 | 12.3% | inactive | inactive |  |  | 
CCCCCCC1C(=O)O[C@H](C)[C@H](NC(=O)c2cccc(NC=O)c2O)C(=O)O[C@@H](C)[C@@H]1OC(=O)CC(C)C (stereo partly specified) | -5.67% | inactive | inactive |  |  | 
C=C(C)[C@@]12O[C@@H]1[C@@]1(C)C(=CC2=O)CC[C@@H](OC(C)=O)[C@@H]1C |  | inactive | inactive | 30.1 µM (active) |  | 
CCC1CC2CN3CCc4c([nH]c5ccccc45)C(C(=O)OC)(C2)C13 (stereo unspecified) | 3.05% | inactive | inactive |  |  | 
CN(CC[C@H](N)CC(=O)N[C@H]1C=C[C@@H](n2ccc(N)nc2=O)O[C@@H]1C(=O)O)C(=N)N | 7.14% |  |  |  | -3.48% [at 11.2 µM] | 7.62% [at 11.2 µM]
COC(=O)C1=COC(C)C2CN3CCC4(C(=O)Nc5ccccc54)C3CC12 (stereo unspecified) | 11.5% | inactive | inactive |  |  | 
CN1C(=O)c2ccccc2NC(=O)C1Cc1ccccc1 (stereo unspecified) | -18.3% | inactive | inactive |  |  | 
CC1CCCC(O)CC(=O)Cc2cc(O)cc(O)c2C(=O)O1 (stereo unspecified) | 7.63% | inactive | inactive |  |  | 
CC[C@H]1CN2CC[C@H]1C[C@H]2[C@H](O)c1ccnc2ccc(OC)cc12 | 7.14% | inactive | inactive |  |  | 
CC1=CC2/C=C(\C)CCC(O)C(O)/C=C/C(=O)OC23C(=O)NC(CC(C)C)C3C1C (stereo unspecified) | 0.763% | inactive | inactive |  |  | 
CCCC[N+]1(C)[C@@H]2CC(OC(=O)[C@H](CO)c3ccccc3)C[C@H]1[C@@H]1O[C@@H]12 (stereo partly specified) | -28.8% and -9.82% | inactive | inactive |  |  | 
CCC1(O)CCC2C3CCC4=CC(=O)CCC4C3CCC21CC (stereo unspecified) | -2.33% | inactive | inactive |  |  | 
CC1=CC2(O)/C=C/C(C)(O)C(O)C(O)/C=C/C(=O)OC23C(=O)NC(CC(C)C)C3C1C (stereo unspecified) | 0.763% | inactive | inactive |  |  | 
CCCCn1cc(C(=O)c2cccc3ccccc23)c2ccccc21 | 0.955% | inactive | inactive |  |  | 
CCN1C[C@]2(COC)CC[C@H](O)[C@@]34C5C[C@@H]6[C@@H](OC)C[C@@](OC(C)=O)(C5[C@@H]6OC(C)=O)[C@H]([C@H](OC)C23)[C@@H]14 (stereo partly specified) | 8.04% | inactive | inactive |  |  | 
CN1CCc2cc3c(cc2C1C1OC(=O)c2c1ccc1c2OCO1)OCO3 (stereo unspecified) | -26% | inactive | inactive |  |  | 
C/C=C(\C)C(=O)OC1C2C3(C)CCC(OC4CC(OC)C(OC5OC(C)C(O)C(OC)C5O)C(C)O4)CC3CCC23OC32CCC(C(C)=O)C2(C)C1OC(=O)/C(C)=C/C (stereo unspecified) | 12.5% | inactive | inactive |  |  | 
COC1CCCC(C)OC(=O)Cc2cc(O)cc(O)c2C(=O)C1 (stereo unspecified) |  | inactive | inactive | 16.6 µM (active) |  | 
CC[C@@H](C)[C@H]1C(=O)O[C@H](C(C)C)C(=O)N(C)[C@@H](C(C)C)C(=O)O[C@H](C(C)C)C(=O)N(C)[C@@H](C(C)C)C(=O)O[C@H](C(C)C)C(=O)N1C | -17.6% | inactive | inactive |  |  | 
CC(=O)O[C@H]1CN2CCC1CC2 | 5% | inactive | inactive |  |  | 
COc1cc2c(cc1OC)[C@@]13CCN4CC5=CCO[C@H]6CC(=O)N2[C@H]1[C@H]6[C@H]5C[C@H]43 | -22.1% | inactive | inactive |  |  | 
CCCOC(=O)Cc1ccc(OCC(=O)N(CC)CC)c(OC)c1 | 4.33% | inactive | inactive |  |  | 
COc1cc(C(=O)O[C@H]2[C@@H]3C=CO[C@@H](O[C@@H]4O[C@H](CO)[C@@H](O)[C@H](O)[C@H]4O)[C@@H]3[C@@]3(CO)O[C@@H]23)ccc1O | -3.82% | inactive | inactive |  |  | 
C=C(C)[C@@]12O[C@@H]1[C@@]1(C)C(=C[C@H]2O)CC[C@@H](O)[C@@H]1C | 8.4% | inactive | inactive |  |  | 
CCC(C)(O)C1(C(=O)O)COC(=O)C1 (stereo unspecified) | 6.25% | inactive | inactive |  |  | 
CC(=O)OC[C@]12C[C@H](O)C(C)=C[C@H]1O[C@@H]1[C@H](O)[C@@H](OC(C)=O)[C@@]2(C)[C@]12CO2 |  | inactive | inactive | 0.083 µM (active) |  | 
